PABP1 MLLE inh = inhibitors of PABP1 MLLE–PAM2 peptide binding, primary screen, biochemical, fluorescence polarization, FITC-PAM2, GST-MLLE. 0.36% of 360,000 active. AID 588489, 2011. inhibition, % at 20 µM. Polyadenylate-binding protein 1 (Homo sapiens), P11940; in the data active = inhibition above about 35%, passing the limit was not always enough
PABP polyA inh = PABP poly(A) RNA binding inhibitors, primary screen, biochemical, fluorescence polarization, uHTS | 1% of 290,000 active | AID 2014, 2009 | Polyadenylate-binding protein 1 (Homo sapiens), P11940 | calls only at 35 µM;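 note: calls also rest on retests at 20 µM and on dose response follow-up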
eIF4E-4G inh = eIF4E–eIF4G protein interaction inhibitors, primary screen, biochemical, uHTS, TR-FRET, eIF4GI fragment; 0.37% of 220,000 active; Eukaryotic translation initiation factor 4E (Mus musculus) + Eukaryotic translation …; AID 782, 2007; inhibition, % at 21.7 µM; TR-FRET eIF4E-eIF4GI(517-606) binding, 2 h;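 active = inhibition above about 30%, limit read from the data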
Target sequence (P63073 whole entry, looked up, the tested form may be a part): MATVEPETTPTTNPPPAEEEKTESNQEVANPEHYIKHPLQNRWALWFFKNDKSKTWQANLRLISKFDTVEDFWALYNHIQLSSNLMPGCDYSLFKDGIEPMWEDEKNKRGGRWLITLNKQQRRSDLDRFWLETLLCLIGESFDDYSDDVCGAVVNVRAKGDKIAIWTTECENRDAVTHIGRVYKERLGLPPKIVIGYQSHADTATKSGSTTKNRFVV
Target sequence (Q04637 whole entry, looked up, the tested form may be a part): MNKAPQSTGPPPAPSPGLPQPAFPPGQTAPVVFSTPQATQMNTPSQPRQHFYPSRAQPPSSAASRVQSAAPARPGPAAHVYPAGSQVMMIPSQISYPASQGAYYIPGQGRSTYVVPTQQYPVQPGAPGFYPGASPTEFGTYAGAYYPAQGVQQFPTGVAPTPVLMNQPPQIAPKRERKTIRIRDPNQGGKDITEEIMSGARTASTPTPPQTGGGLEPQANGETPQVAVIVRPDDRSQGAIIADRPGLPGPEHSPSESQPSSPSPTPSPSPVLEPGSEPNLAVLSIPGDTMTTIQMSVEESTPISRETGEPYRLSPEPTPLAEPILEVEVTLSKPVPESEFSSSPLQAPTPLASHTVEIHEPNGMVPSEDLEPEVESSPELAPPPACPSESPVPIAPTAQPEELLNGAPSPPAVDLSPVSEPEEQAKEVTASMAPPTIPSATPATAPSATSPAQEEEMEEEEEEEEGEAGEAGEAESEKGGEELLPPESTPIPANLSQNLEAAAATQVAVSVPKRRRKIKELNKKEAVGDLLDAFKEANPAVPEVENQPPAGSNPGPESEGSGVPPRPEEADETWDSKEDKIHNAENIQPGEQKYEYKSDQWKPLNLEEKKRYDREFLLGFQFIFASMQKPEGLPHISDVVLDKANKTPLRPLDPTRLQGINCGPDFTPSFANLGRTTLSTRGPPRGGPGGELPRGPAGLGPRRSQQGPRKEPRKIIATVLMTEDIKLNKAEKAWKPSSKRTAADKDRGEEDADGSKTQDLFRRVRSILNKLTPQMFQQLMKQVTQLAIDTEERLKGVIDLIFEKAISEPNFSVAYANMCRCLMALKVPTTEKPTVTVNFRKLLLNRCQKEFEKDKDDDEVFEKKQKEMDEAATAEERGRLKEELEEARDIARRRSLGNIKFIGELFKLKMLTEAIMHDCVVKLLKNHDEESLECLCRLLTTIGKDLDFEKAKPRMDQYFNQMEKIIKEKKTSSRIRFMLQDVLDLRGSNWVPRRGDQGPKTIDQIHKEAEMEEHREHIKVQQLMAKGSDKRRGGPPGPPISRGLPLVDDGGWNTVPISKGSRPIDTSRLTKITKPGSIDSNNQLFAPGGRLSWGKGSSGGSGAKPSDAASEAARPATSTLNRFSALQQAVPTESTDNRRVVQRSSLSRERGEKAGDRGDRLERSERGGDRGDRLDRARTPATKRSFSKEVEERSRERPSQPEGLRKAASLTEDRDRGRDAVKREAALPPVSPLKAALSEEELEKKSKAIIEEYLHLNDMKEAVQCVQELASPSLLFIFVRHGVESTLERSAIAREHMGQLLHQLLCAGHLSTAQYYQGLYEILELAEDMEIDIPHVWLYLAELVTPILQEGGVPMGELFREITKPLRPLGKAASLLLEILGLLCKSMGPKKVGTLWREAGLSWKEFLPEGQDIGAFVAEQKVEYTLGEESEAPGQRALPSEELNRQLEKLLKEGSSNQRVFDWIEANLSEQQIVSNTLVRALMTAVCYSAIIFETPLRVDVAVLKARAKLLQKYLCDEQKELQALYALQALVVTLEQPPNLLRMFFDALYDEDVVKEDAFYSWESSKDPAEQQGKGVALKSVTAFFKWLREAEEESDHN
eIF4H inh = human eIF4H binding inhibitors, primary screen, translation initiation inhibitor project, biochemical, uHTS, fluorescence polarization. Eukaryotic translation initiation factor 4H (Homo sapiens), Q15056. eIF4H fluorescence polarization binding assay. inhibition, % at 35 µM. 0.94% of 290,000 active. AID 2012, 2009;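 note: calls also rest on retests at 20 µM and on dose response follow-up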
Each line names hits and unclear results; the compound was inactive in the other large screens; [ ] = remark or other dose. The list is not random: actives were taken first. Their share in the collection is about 1.5%. Unless noted, the rule behind the calls is not given here.

Cc1nc(C(F)(F)F)ccc1C(=O)N1CCC(C)(C(=O)O)C1 (configuration not stated)	none (no result: PABP polyA inh, eIF4E-4G inh, eIF4H inh)
CCOc1cc(/C=C2/C(=O)ON=C2C)ccc1OCc1ccc(F)cc1	none
COc1ccc(C(CC(=O)NCc2ccccc2)Sc2n[nH]c(-c3ccccc3)n2)cc1 (configuration not stated)	PABP polyA inh active, eIF4H inh 86
O=C(N/N=C/c1cccc(OCc2ccccc2)c1)c1cccs1	none
Cc1ccc(C(=O)C2C(=O)C3CCC2C3)cc1 (configuration not stated)	none (no result: PABP polyA inh, eIF4E-4G inh, eIF4H inh)
CC(C)N(C(=O)Nc1ccc2nsnc2c1)C(C)C	PABP polyA inh active, eIF4H inh 101.1 (no result: PABP1 MLLE inh)
Cc1cc(-c2n[nH]c(=S)n2/N=C/c2ccc(C)o2)n[nH]1	none
COc1cccc(C(C)(O)c2nc(-c3cc4ccccc4o3)cs2)c1 (configuration not stated)	none (no result: PABP polyA inh, eIF4E-4G inh, eIF4H inh)
Cc1cc(C=C2C(=O)c3ccccc3C2=O)c(C)n1-c1ccc(Cl)cc1	eIF4H inh 62.9
Oc1[nH]c(=S)sc1C=C1N=c2ccccc2=N1	none
O=S1(=O)CC(O)C(Nc2ccccc2)C1 (configuration not stated)	eIF4H inh active
O=C(NC(=S)Nc1cccc(O)c1)c1cncc(Br)c1	PABP1 MLLE inh 42 (no result: PABP polyA inh, eIF4E-4G inh, eIF4H inh)
CC1(C)OC(=O)N(Cc2ccco2)C1(C)O (configuration not stated)	PABP polyA inh active, eIF4H inh inconclusive
O=C1c2ccccc2-c2onc3c(Oc4ccccc4)cc(O)c1c23	PABP polyA inh active, eIF4H inh 85 (no result: PABP1 MLLE inh)
CC(NC(=O)CSC1=NCCS1)c1ccccc1 (configuration not stated)	PABP1 MLLE inh 46
COCCNC(=O)C1CCCN(C(=O)c2nc(C)oc2C)CC1 (configuration not stated)	none (no result: PABP polyA inh, eIF4E-4G inh, eIF4H inh)
CC(=O)c1cccc(NC(=S)NC(=O)c2ccc(Br)cc2)c1	PABP1 MLLE inh 41
CC(=O)c1ccc(OCC(=O)OC(C)C(=O)NC2CCCCC2)cc1 (configuration not stated)	none (no result: PABP polyA inh, eIF4E-4G inh, eIF4H inh)
O=C(N/N=C/c1ccccc1O)c1cc(=O)[nH]c2ccccc12	eIF4E-4G inh 40[fluorescence artefact?] (no result: PABP1 MLLE inh)
Cc1ccc(CNC(=O)c2ccc(-n3cccc3)cc2)cc1	eIF4E-4G inh 38.4
C[N+]1(CC(=O)OCCCC2CCCCC2)CCCC1	PABP polyA inh active
O=C(/C=C/c1ccco1)NC(=S)Nc1ccc(Cl)cn1	PABP polyA inh active
Cc1cc(C)c2cc(C#N)c(NCCCNC(=O)c3cccnc3)nc2c1	none (no result: PABP polyA inh, eIF4E-4G inh, eIF4H inh)
Clc1ccc(CSc2nnc(-c3ccc4c(c3)OCO4)o2)cc1	none
Cc1nc(-[n+]2nc(-c3ccncc3)nn2-c2ccccc2)sc1C	none (no result: PABP polyA inh, eIF4E-4G inh, eIF4H inh)
CCOc1ccc(NC(=O)Cn2c(=O)n(CC3CCCO3)c(=O)c3ccccc32)cc1 (configuration not stated)	eIF4H inh active
CN1CCc2c(sc(/N=C/c3ccco3)c2C(N)=O)C1	PABP polyA inh active, eIF4H inh 67.6
N#Cc1c(NC(=O)c2ccc(Cn3cc(Br)cn3)o2)sc2c1CCCCC2	none
CC(C)N=c1scc(-c2ccco2)n1/N=C/c1ccc(O)c(O)c1	none
C#CCOCCOCCOCCNc1nc(N2CCN(C(=O)[C@H]([C@@H](C)CC)n3cc([C@@H](N)CO)nn3)CC2)nc(N2CCN(C(=O)[C@H]([C@@H](C)CC)n3cc([C@@H](N)CC(C)C)nn3)CC2)n1	PABP1 MLLE inh 41.3, PABP polyA inh inconclusive, eIF4H inh inconclusive
CC1=NC(=O)C(N=Nc2cccc(C(=O)O)c2)N1c1ccccc1 (configuration not stated)	PABP polyA inh active, eIF4H inh 13.4
CCOC(=O)C1CCCN(C(=O)Cc2ccc(OC)c(OC)c2)CC1 (configuration not stated)	none (no result: PABP polyA inh, eIF4E-4G inh, eIF4H inh)
CCOC(=O)N(C)c1c(CC)nc2c(OCc3ccccc3C)cccn12	none (no result: PABP polyA inh, eIF4E-4G inh, eIF4H inh)
O=C(O)CC/C(=C\c1cccc(NC(=O)c2ccccc2Cl)c1)c1nc2ccccc2s1	PABP polyA inh active, eIF4H inh 58
COC1=C(c2ccccc2)C(=O)c2ccccc2C1=O	PABP1 MLLE inh 49
O=C(CN1C(=O)NC2(CCCCCCC2)C1=O)NCc1ccc(Cl)cc1	none (no result: PABP polyA inh, eIF4E-4G inh, eIF4H inh)
O=C(C[C@H]1C[C@@H]2c3cc(NC(=O)Nc4ccccc4F)ccc3O[C@@H]2[C@H](CO)O1)NCc1ccccn1	none (no result: PABP polyA inh, eIF4E-4G inh, eIF4H inh)
CCCCc1c(C)nc2ccc(C(=O)OCC)cc2c1Cl	PABP polyA inh active
COC(=O)c1cc2n3ccccc3c(C)c(-c3ccccc3)c-2c1C(=O)OC	PABP1 MLLE inh 47.1, PABP polyA inh active, eIF4H inh 129.9
O=[N+]([O-])c1ccc(/C([O-])=C(/C(=S)NCc2ccco2)[n+]2ccccc2)cc1	none
O=C1CCCC/C1=C\Nc1ccc(S(=O)(=O)Nc2cnc3ccccc3n2)cc1	none
O=C(NC(Cc1cn(Cc2ccccc2)cn1)C(=O)O)OCC1c2ccccc2-c2ccccc21 (configuration not stated)	none (no result: PABP polyA inh, eIF4E-4G inh, eIF4H inh)
COc1ccc(NC(=O)Cc2ccccc2)cn1	eIF4H inh inconclusive
CC1C(=O)N(Cc2cn(CC3CCCCC3)nn2)CCS(=O)(=O)N1Cc1ccc(-c2ccccc2)cc1 (configuration not stated)	none (no result: PABP polyA inh, eIF4E-4G inh, eIF4H inh)
Cc1ccc(N=C2NC(=O)CS2)cc1	none
Cc1[nH]n(-c2ccccc2)c(=O)c1/C=N/n1c(C)nc2ccccc2c1=O	PABP polyA inh active
Cc1c(N2C(=O)/C(=C3\C(=O)N(CC(=O)O)c4ccccc43)SC2=S)c(=O)n(-c2ccccc2)n1C	PABP1 MLLE inh 52
COc1ccc(-c2csc(NC(=O)c3ccco3)n2)cc1	none
O=c1cc2oc3cc(O)c(O)cc3c(-c3ccccc3O)c-2cc1O	PABP polyA inh inconclusive, eIF4H inh inconclusive
COc1ccc(C(C)=O)cc1CS(=O)(=O)CC(=O)O	none
O=C(CSC1=NCCS1)Nc1cccc2ccccc12	none
O=S(=O)(O)c1cccc2c(N=Nc3ccc(O)c4ncccc34)cccc12	PABP polyA inh active, eIF4H inh 82 (no result: eIF4E-4G inh)
Cc1ccc(S(=O)(=O)N2CCC(C(=O)NNC(=O)c3ccccc3)CC2)cc1	PABP polyA inh active, eIF4H inh 56
Cc1ccc(C)n1-c1ccc(N2CCOCC2)nc1	PABP polyA inh active, eIF4H inh 71
CC(=O)c1ccc(N2CCN(CC(=O)Nc3ccc4c(c3)OCCO4)CC2)cc1	none (no result: eIF4E-4G inh)
Cc1c(Cl)ccc2c(C(N)=O)cc(-c3ccccn3)nc12	none
O=C1C(Cl)=C(N2CCCCCC2)C(=O)N1c1ccc(Cl)cc1	none (no result: eIF4E-4G inh)
N#C/C(=N\Nc1ccc(Cl)cc1)C(=O)c1ccccc1	eIF4E-4G inh 62[fluorescence artefact?]
CC(=O)Nc1ccc(S(=O)(=O)c2ccc(N)cc2)cc1	none
Cc1cc2ccccn2c1C(=O)c1ccc(N/N=C/c2ccc(C(=O)O)cc2)c([N+](=O)[O-])c1	eIF4E-4G inh 54

Source: PubChem
